Laboratory results published in the supplement of paper PMC10338343.
± gives the standard deviation. In all, about 6,200 sequences were measured (“pre-steady-state target cleavage rate”: median about 0.29, highest 2% from about 2 on). What follows is part of a selection rich in the highest values, with near analogues and random picks from the rest.

What follows are sequences tested on MIWI (PIWIL1) piRISC loaded with piRNA #1 (30 nt) (assay: pre-steady-state target cleavage rate (min^-1); MIWI and MILI are mouse PIWI proteins and EfPiwi is from a freshwater sponge; tags in brackets are library labels; higher = faster piRNA-guided slicing of the target). Details: guide: piRNA #1 5'p-UGAGGUAGUAGGUUGUAUAGUAUCCAGAGG; auxiliary factor: 500 nM mouse GTSF1.
In short: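 In Cleave-'n-Seq, a transcribed, DNA-blocked target RNA library (0.1 nM) was combined with 1 nM active affinity-purified piRISC bearing one synthetic guide, with or without 500 nM GTSF1 partner protein. Reactions ran in HEPES–potassium acetate buffer at 33 °C for 0–8 or 0–960 min. Uncleaved targets were sequenced and normalised to depth and to weakly complementary targets, three trials were pooled, and k3 was capped at 0.0001 min^-1. The pre-steady-state cleavage rate was obtained by fitting a burst-and-steady-state model.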

Row | Sequence | pre-steady-state target cleavage rate
1 | GCUCAGGAUUCUAUACAACCUACUACCUCA | 1.87 ± 0.092
2 | GGUCUGCGAUACUAUACAACCUACUACCUCA | 1.79 ± 0.071
3 | CCACUGGAUACUAUACAACCUACUACCUCA | 1.8 ± 0.11
4 | GCUCUGGAUACUAUCAACCUACUACCUCA | 1.78 ± 0.12
5 | GGACUGCUUACUAUACAACCUACUACCUCA | 1.54 ± 0.14
6 | GCUCAGGAAACUAUACAACCUACUACCUCA | 1.78 ± 0.1
7 | GCUCGUGGAUACUAUACAACCUACUACCUCA | 1.85 ± 0.095
8 | GCUCUGGAUACUAUACAACCUACUACCUCG [g2:g29:cont:t1G] | 1.29 ± 0.098
9 | GGACUGGAUACUAUACAACGUUCUACCUCA | 0.107 ± 0.014
10 | GCUCUGGAUACUAUACAACCUACUACCUAA | 1.83 ± 0.12
11 | GGACUGGAUACUAUACAACCUACUACCUCC [g2:g27:cont:t1C] | 1.42 ± 0.088
12 | CCUCUCGAUACUAUACAACCUACAACCUCA | 1.34 ± 0.077
13 | GCACUGGUUACUAUACAACCUACUACCUCA | 1.84 ± 0.11
14 | GGGCUGGAUACUAUACAACCUACUACCUCA | 1.9 ± 0.12
15 | GGAGACCAUACUAUACAACCUACUACCUACA | 1.77 ± 0.18
16 | CCUCUGGAUACUAUUCAACCUACUAGCUCA | 1.37 ± 0.12
17 | GGUGUGGAUACUAUACAACCUUCUACCUCA | 0.734 ± 0.033
18 | GGACUGCGAUACUAUACAACCUACUACCUCA | 1.79 ± 0.13
19 | GGUCUGGAUAGUAUACAACCUACUACGUCA | 0.583 ± 0.055
20 | GGUCAGGAUACUUUACAACCUACUACCUCA | 1.54 ± 0.085
21 | GCUCUGCAUACUAUUCAACCUACUACCUCA | 1.93 ± 0.12
22 | GGACUGGAUACUAUACAACCUACUACCUCCA | 2.19 ± 0.17
23 | CCUCUGGAUACUAUACAACCUACCUACCUCA | 1.8 ± 0.11
24 | CCUCUCGAUACUAUUCAACCUACUACCUCA | 2.27 ± 0.15

Row | Sequence | pre-steady-state target cleavage rate
25 | GGACUGGAUACUAUACAACGUACUACCUGA | 0.377 ± 0.047
26 | CCUCUGGCAUACUAUACAACCUACUACCUCA | 2.31 ± 0.12
27 | GCACUGGAUACUAUACAUCCUACUACCUCA | 1.88 ± 0.096
28 | GGAGUGGAUACUAUACAAGCUACUUCCUCA | 0.374 ± 0.031
29 | CCUCUUGAUACUAUACAACCUACUACCUCA | 2.33 ± 0.14
30 | GGUCUGCAUUCUAUACAACCUACUACCUCA | 1.51 ± 0.11
31 | GGAGACCUAAGUAUUCAACCUACUACCUCA | 0.00289 ± 0.0023
32 | GGACUUGGAUACUAUACAACCUACUACCUCA | 1.78 ± 0.11
33 | GCUCUGGAUACUAUACAACCUACUACCUCU [g2:g29:cont:t1U] | 2.16 ± 0.13
34 | GGAGACCAUAUAUACAACCUACUACCUCA | 0.184 ± 0.018
35 | GGACUGGAAACUUUACAACCUACUACCUCA | 0.689 ± 0.076
36 | GGUCUGGAUACUAUACAACCUACUACCUCC [g2:g28:cont:t1C] | 1.54 ± 0.11
37 | GGACAGGAUACUAUUCAACCUACUACCUCA | 1.69 ± 0.11
38 | GCUCUGGAUACUAUACAACCUACUUACCUCA | 2.1 ± 0.13
39 | CCUCUGGAUACUAUACAACCUACUACCUA | 1.52 ± 0.096
40 | CCUCUGGAUACUAUACAACCUACUACCUCCA | 2.27 ± 0.14
41 | CCUCUGGAAUACUAUACAACCUACUACCUCA | 2.19 ± 0.13
42 | GGAGACCAUACUAUACAUCCUAGUACCUCA | 0.343 ± 0.029
43 | GGUCUGGAUACUAUACAACCUACUACUCUCA | 1.2 ± 0.1
44 | CCUCUGGUUACUAUACAACCUACUACCUCA | 2.29 ± 0.13
45 | GGAGUGGAUAUUAUACAACCUACUACCUCA | 1.48 ± 0.072
46 | GCUCUGGAUACCAUACAACCUACUACCUCA | 0.756 ± 0.059
47 | GGAGUGGAUUCUAAACAACCUACUACCUCA | 0.994 ± 0.069
48 | GGUCUGGAUAUUAUACAACCUACUACCUCA | 1.98 ± 0.12

Row | Sequence | pre-steady-state target cleavage rate
49 | GGAGACCUAUGAUAUGUUGCUCACUACCUCA | 0.00246 ± 0.0017
50 | GGAGACGAUACUAUAGAACCUACUACCUCA | 1.14 ± 0.066
51 | GGAGACCUAACUAUACAACCUUCUACCACA | 0.194 ± 0.026
52 | CCUCUGGAUACUAUACAACCUACUACCUCC [g2:g30:cont:t1C] | 2.18 ± 0.14
53 | CCACUCGAUACUAUACAACCUACUACCUCA | 2.13 ± 0.14
54 | GCAGUGGAUACUAUACAACCUACUACCUCA | 1.85 ± 0.095
55 | GGUCUGGAUACUAUACUUCCUACUACCUCA | 0.248 ± 0.029
56 | GGAGAGGAUUCUAUACAACCUACUACCACA | 0.665 ± 0.047
57 | CCUCCGGAUACUAUACAACCUACUACCUCA | 2.08 ± 0.14
58 | GCUCUCGAUACAAUACAACCUACUACCUCA | 2.07 ± 0.12
59 | GCUUGGAUACUAUACAACCUACUACCUCA | 1.87 ± 0.12
60 | GGAGACCAUACUAUUCUACCUACUACCUCA | 0.224 ± 0.035
61 | GGUAUGGAUACUAUACAACCUACUACCUCA | 1.88 ± 0.11
62 | GCACUGGAAACUAUACAACCUACUACCUCA | 1.82 ± 0.089
63 | CGUCUGGAUACUAUACAACCUACUACCUGA | 0.517 ± 0.044
64 | GGACUCGAUUCUAUACAACCUACUACCUCA | 1.61 ± 0.14
65 | CCUCUGGAUAGUAUACAACGUACUACCUCA | 0.0367 ± 0.011
66 | CCUCUGGAUACUAUUCAACCUAGUACCUCA | 0.085 ± 0.021
67 | GGACUGGAUACAUAACAACCUACUACCUCA | 0.634 ± 0.11
68 | GGAGUGGAGACUAUACAACCUACUACCUCA | 1.65 ± 0.099
69 | GGACUAGAUACUAUACAACCUACUACCUCA | 1.77 ± 0.1
70 | GGAGACCUAUGUAUACAACCUACUCACCUCA | 0.144 ± 0.027
71 | GGAGACCUAUGUAUACAUCCUAGUACCUCA | 0.00528 ± 0.0014
72 | GGAGACCUUACUAUACAUGGUACUACCUCA | 0.00452 ± 0.0025
